High-throughput results as filed in PubChem BioAssay.
Sm TGR block – qHTS Assay for the Inhibitors of Schistosoma Mansoni Peroxiredoxins | Schistosoma mansoni thioredoxin glutathione reductase (TGR), Q962Y6 | purified TGR, DTNB reduction, TNB absorbance 405 nm | Potency, µM (titrated, usually from 114 µM), inactives show at the top dose activity change, negative = inhibition, usual class: inhibitors | actives 3% (n = 360,000) | AID 485364, 2010; also: potency is read from the fitted curve at half-maximal effect; % is scaled to controls: 0 for no effect and ±100 for the full control effect; nearly all actives have a fitted effect of over 60% in size
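Kinetic colorimetric format: TGR-catalysed, NADPH-driven DTNB reduction monitored via TNB absorbance. Enzyme dispensed at 20 nM; compound exposure 15 min at room temperature before reaction start.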
Pf growth 96h – Primary qHTS for delayed death inhibitors of the malarial parasite plastid, 96 hour incubation; AID 504834, 2011; P. falciparum luciferase reporter growth, 96 h; actives 6.9% (n = 320,000); Potency, µM (series often up to 28.7 µM), inactives show at the highest dose activity change, negative = inhibition, hits mostly inhibitors; also: potency is read from the fitted curve at half-maximal effect; % is scaled to controls: 0 for no effect and ±100 for the full control effect
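96 h incubation, 37 C, 5% CO2, of luciferase-reporter P. falciparum-infected RBCs (2% hematocrit, 0.05% parasitemia final) with test compounds; endpoint luminescence.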
NS1 function inh – qHTS Assay for Inhibitors of Influenza NS1 Protein Function; Potency, µM (titrated, usually from 46.1 µM), for the others: top-dose activity, positive = more growth; actives 0.4% (n = 270,000); AID 2326, 2010; calls by dose curve; also: potency is read from the fitted curve at half-maximal effect; actives are rising curves; nearly all actives have a fitted effect of over 50% in size
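OD600 was taken as the measure of yeast growth restored by compound in an NS1-expressing S. cerevisiae strain. Cells had been washed out of glucose medium and diluted 1:100 into galactose -URA medium, pH 6.0.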
CHX counter – Cycloheximide Counterscreen for Small Molecule Inhibitors of Shiga Toxin; cell reporter, cycloheximide protein synthesis inhibition counterscreen; max response, %; actives 12% (n = 300,000); in the data active = max response mostly above about 13%, no sharp cut-off; inactive = mostly below about 14%; also: read at 38.3 µM for the half of the compounds with a filed dose; 0% is about no effect
Shiga toxin inh – A qHTS for Small Molecule Inhibitors of Shiga Toxin; actives 9.2% (n = 290,000); inhibition, % at 38.7 µM; Vero cells, Shiga toxin protein synthesis inhibition reporter; AID 2315, 2010; in the data active = inhibition mostly above about 28%, no sharp cut-off; inactive = mostly below about 43%; also: 0% is about no effect
Pf growth 48h – Primary qHTS for delayed death inhibitors of the malarial parasite plastid, 48 hour incubation. AID 504832, 2011. P. falciparum luciferase growth in erythrocytes, 48 h. actives 5.9% (n = 310,000). Potency, µM (highest dose often 28.7 µM), without a hit: at the top dose activity change, negative = inhibition, hits mostly inhibitors; also: potency is read from the fitted curve at half-maximal effect; % is scaled to controls: 0 for no effect and ±100 for the full control effect
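Luciferase-expressing P. falciparum in infected erythrocytes (2% hematocrit, 0.1% parasitemia final) in RPMI 1640/0.5% Albumax were exposed to compound for 48 hours at 37 C, 5% CO2; growth read as luminescence.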
Active calls of the source: *; ? = inconclusive; . = not tested or not shown; [ ] = remark or other dose. This is a sample that favours compounds with a hit; in the whole collection about 21% have one here. Unless noted, calls follow the shape of the dose curve; as a rule, active = well fitted curve in the direction sought with a large enough effect; inconclusive = small, poorly fitted or top-dose-only effect, or another doubt; inactive = no such curve, though single readings can be large; an effect the other way counts as inactive or inconclusive.

SMILES	Sm TGR block	Pf growth 96h	NS1 function inh	CHX counter	Shiga toxin inh	Pf growth 48h
COc1ccc(OC)c(N=c2oc3cc(O)ccc3cc2C(N)=O)c1	5%	13µM*	?	15	5	11%
Cc1ccc(N2CC(C(=O)N(C)CC(=O)Nc3ccc(Cl)c(C(F)(F)F)c3)CC2=O)cc1 (stereo unspecified)	-9%	?	.	.	.	-4%
Cc1ccc(C(=O)O)cc1NC(=S)NC(=O)c1ccc([N+](=O)[O-])c(C)c1	20µM*	?	.	-4	40	-5%[5.75 µM]
Cc1ccccc1C(=O)NCCc1nnc(SCC(=O)Nc2nc(-c3ccccc3)cs2)n1C	-13%	13µM*	17%	0	-3	-4%
CC1CCCCC1NC(=O)COC(=O)c1ccccc1NC(=O)c1ccco1 (stereo unspecified)	-2%	39%	8%	-2	20	.
C/C=C\C=C\C(=O)Nc1cccc(C2=NOC3(C2)C[C@H](C(N)=O)N(C(=O)c2ccccc2C(=O)c2ccccc2)C3)c1 (stereo partly specified)	3.2µM*	?	-5%	7	1	?
CCOc1ccc(CN2C(=O)c3ccccc3Sc3ccc(C(=O)NCc4ccc5c(c4)OCO5)cc32)cc1	0%	.	.	4	1	.
N#Cc1cccc(S(=O)(=O)N2CCN(c3ccnc4cc(Cl)ccc34)CC2)c1	2%	2.3µM*	-24%	2	-2	13µM*
